In the library only some 3.8% were active in any assay of this set; here they are far more common.
ADAM10 inh: inhibitors of human ADAM10 | O14672 | recombinant ADAM10, EDANS/DABCYL FRET peptide cleavage, 3 h | inhibition, % at 7 µM | 0.62% of 370,000 active;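 active means inhibition above a per-campaign cutoff equal to the mean of compounds falling between control-based bounds plus 3 SD, cut at about 20% in these data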;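 further: 0% = DMSO wells while the 100% control is not disclosed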
KLK7 zymogen act: activates the human kallikrein-7 zymogen. P49862. purified proKLK7, EDANS-DABCYL substrate fluorescence; 100% is mature enzyme control, 0% vehicle. activation, % at 7 µM. 0.9% of 370,000 active. AID 652039;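 active means activation above the mean of all tested compounds plus 3 SD, computed per campaign excluding outliers beyond control limits, cut at about 13% in these data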
FGF22 binding: shifts melting point of recombinant human FGF22; recombinant FGF22 thermal shift, SYPRO orange fluorescence; percent of sucrose octasulfate shift, DMSO zero; activity (Tm shift, normalised), % at 9.99 µM; 1.5% of 340,000 active; AID 651658;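 active means mean Tm shift, scaled 0 neutral to 100 positive control, at about 1.3% or above, every replicate too, limit read from the data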
ADAM17 inh: inhibitors of human ADAM17; P78536; recombinant ADAM17, EDANS/DABCYL FRET peptide cleavage; inhibition, % at 6.95 µM; 0.83% of 370,000 active;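 active means inhibition above the mean of compounds lying between control limits plus 3 SD, set per campaign, cut at about 8.5% in these data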;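 further: 0% = DMSO-only wells as the low control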
Target sequence (P78536 215-824 limits assumed): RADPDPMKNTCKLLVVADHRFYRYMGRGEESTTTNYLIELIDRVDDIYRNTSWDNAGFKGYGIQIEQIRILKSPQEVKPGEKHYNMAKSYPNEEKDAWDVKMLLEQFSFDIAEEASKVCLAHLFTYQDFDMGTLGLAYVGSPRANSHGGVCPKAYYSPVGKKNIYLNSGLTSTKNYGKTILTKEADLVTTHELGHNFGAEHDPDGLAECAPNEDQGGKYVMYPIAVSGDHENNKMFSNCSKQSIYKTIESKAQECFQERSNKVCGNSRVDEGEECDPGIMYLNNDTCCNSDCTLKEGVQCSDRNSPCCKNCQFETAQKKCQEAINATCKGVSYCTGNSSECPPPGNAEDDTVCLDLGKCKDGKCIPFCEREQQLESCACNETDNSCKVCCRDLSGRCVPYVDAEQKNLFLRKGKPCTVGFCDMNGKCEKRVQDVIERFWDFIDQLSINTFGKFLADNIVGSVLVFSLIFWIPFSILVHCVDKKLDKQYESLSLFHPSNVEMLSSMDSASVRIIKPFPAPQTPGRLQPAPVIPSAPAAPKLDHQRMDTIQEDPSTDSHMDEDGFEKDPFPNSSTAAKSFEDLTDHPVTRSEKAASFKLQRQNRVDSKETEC
Ecoli rRNA inh: selective bacterial rRNA inhibition in E. coli | 1.6% of 350,000 active | E. coli WT GFP vs humanized-ribosome RFP mutants, fluorescence, 24 h; stronger effect = lower value; DMSO median 0, no signal -100 | AID 720706 | GFP signal change (wild-type ribosome), % (test concentration not listed);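 active means significant combined selectivity score with lowered wild-type GFP, culture density cut under 30%, mutant RFP and density less affected; inactive means any of these conditions unmet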
ADAM10 counter: inhibits human ADAM10 in ADAM17 exosite counter-screen; recombinant ADAM10, EDANS/DABCYL FRET peptide cleavage, 3 h; AID 743256; inhibition, % at 6.95 µM; shares compounds with ADAM17 inh; 47% of 2,900 active;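 active means mean inhibition over the triplicate runs exceeds the activity threshold set in the earlier primary screen, cut at about 20% in these data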;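 further: 0% = DMSO wells and 100% = marimastat wells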
ADAM17 confirm: confirmation of inhibitors of human ADAM17; shares compounds with ADAM17 inh; recombinant ADAM17, EDANS/DABCYL QFRET peptide cleavage; inhibition, % at 6.95 µM; 65% of 2,900 active;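 active means mean inhibition across replicates above the hit cutoff set in the primary screen, cut at about 8.5% in these data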;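 further: 0% = DMSO wells and 100% = marimastat wells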
The depositor's hits bear a star; x = not tested or not shown.

SMILES	ADAM10 inh	KLK7 zymogen act	FGF22 binding	ADAM17 inh	Ecoli rRNA inh	ADAM10 counter	ADAM17 confirm
COc1cccc(Oc2ccc(S(=O)(=O)N3CCCC3)cc2[N+](=O)[O-])c1	17.8	-0.1	0.0	8.7*	-3.2	13.1	3.0
CCC(=O)N1CCC2(CC1)CN(S(=O)(=O)c1ccccc1)[C@H](CO)c1[nH]c3cc(OC)ccc3c12	x	x	0.0	x	-6.1	x	x
CC(C)(NO)/C(=N/O)c1cccs1	8.0	0.1	x	9.2*	x	5.3	5.4
O=S(=O)(c1ccccc1)N1CCC(n2cnc3ccccc32)CC1	15.0	-0.2	-0.2	9.7*	-2.2	-2.5	-0.7
OCCC1CN(Cc2ccc3ncccc3c2)CCN1Cc1ccccc1 (centres undefined)	-10.0	0.7	0.4	-2.8	12.2	x	x
Cc1cccc(N(CC(=O)Nc2ccccc2-c2ccccc2)S(=O)(=O)c2ccccc2)c1C	16.3	0.2	x	9.3*	x	28.2*	16.1*
CC(C)(C)C1CCC2(CC1)SCC(=O)N2c1ccccc1 (centres undefined)	4.9	0.2	-0.1	5.6	3.9	x	x
COc1ccc(S(=O)(=O)N(C)C[C@H]2OCCCC[C@H](C)Oc3ccc(NC(=O)Nc4c(C)noc4C)cc3C(=O)N([C@H](C)CO)C[C@H]2C)cc1	x	x	0.1	x	-3.4	x	x
CC(CCc1ccccc1)NC(=O)C(Cc1ccccc1)NS(=O)(=O)c1cccs1 (centres undefined)	3.0	0.5	x	9.8*	x	21.3*	9.3*
CCOC(=O)c1ccc(NC(=O)CSc2nnc(Cc3cccs3)n2C)cc1	14.5	-0.1	x	0.8	-7.1	x	x
S=C(NCc1ccc(Cl)cc1)Nc1ccncc1	6.7	0.4	-0.1	8.9*	-38.4	8.2	13.2*
CN(CC(O)CON=C1c2ccccc2-c2ccccc21)S(=O)(=O)c1ccc(Br)cc1 (centres undefined)	17.5	-3.5	x	8.8*	x	23.0*	14.2*
CCOC(=O)[C@]12CCC=C1N(Cc1cccc3ccccc13)C(=O)[C@H](CC(=O)NCc1cccs1)C2	12.8	0.5	-0.3	11.3*	-10.3	20.4*	11.7*
CC(CC(=O)OCC(=O)NCc1ccc(Cl)cc1)c1ccccc1 (centres undefined)	0.5	-0.6	-0.1	10.8*	-5.3	13.6	10.2*
CC(=O)Nc1ccc(S(=O)(=O)NCC(=O)OCC(=O)NCc2ccc3c(c2)OCO3)cc1	10.6	-0.3	44.3*	9.6*	7.6	-8.2	-2.4
Cc1cccc(-c2ccc([C@H]3[C@H]4CN(C(=O)c5ccc6c(c5)OCO6)CCCCN4[C@H]3CO)cc2)c1	x	x	-0.2	x	-3.0	x	x
Cc1noc(C)c1NC(=O)Nc1ccc2c(c1)C(=O)N([C@@H](C)CO)C[C@H](C)[C@@H](CN(C)S(=O)(=O)c1c(C)noc1C)OCCCC[C@@H](C)O2	x	x	-0.2	x	1.0	x	x
CCc1ccc(NC(=O)CSc2nc3n[nH]c(C)c3c(=N)n2-c2cccc(OC)c2)cc1	-29.7	1.0	x	-12.9	x	x	x
COc1ccc(OCCSc2nc3ccccc3c(=O)[nH]2)cc1	0.1	0.1	x	0.4	x	x	x
O=C(Nc1ccccc1F)N1C[C@@H]2[C@H](c3ccccc31)[C@@H](CO)N2C(=O)c1ccccc1F	x	x	0.2	x	-2.3	x	x
COc1ccccc1CNC(=O)C[C@H]1CC[C@@H]2[C@H](COC[C@@H](O)CN2C(=O)Nc2ccc(F)cc2)O1	x	x	0.0	x	-2.1	x	x
COc1ccc(CN(C(=O)c2oc3cc(C)c(C)cc3c2C)C2CCS(=O)(=O)C2)cc1OC (centres undefined)	5.8	0.1	0.0	9.7*	-6.2	12.8	9.4*

Source: PubChem BioAssay (several laboratories)
